According to the supplement of paper PMC12024424:
Structures can show the parent of a compound that is named as a salt.

Legend:
[1] = tested on: Staphylococcus aureus Sa2 (MRSA, cystic fibrosis isolate); test: growth reduction vs untreated control (OD550); higher = stronger antibacterial activity; conditions: 0.1 mM; 24 h
Procedure: (§1)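 Single-dose screen of the MedChem Express Drug Repurposing Library (0.1 mM, 1% DMSO) against planktonic MRSA S. aureus Sa2 (CF isolate) in TSB in 96-well plates, 37 °C aerobic, 24 h. Assays were run in triplicate and repeated twice.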

[2] = tested on: Staphylococcus aureus Sa2 (MRSA, cystic fibrosis isolate); test: growth reduction vs untreated control (viable cell count); higher = stronger antibacterial activity; extreme values may be limits of the assay; conditions: 0.1 mM; 24 h
Procedure: as §1

SMILES | growth reduction [1] | growth reduction [2]
NC(=O)c1cccc2cn(-c3ccc([C@@H]4CCCNC4)cc3)nc12 [Niraparib (tosylate)] | 99.5% | 99%
COC(=O)[C@]12CCC(C)(C)C[C@H]1[C@H]1C(=O)C=C3[C@@]4(C)C=C(C#N)C(=O)C(C)(C)[C@@H]4CC[C@@]3(C)[C@]1(C)CC2 [Bardoxolone methyl] | 100% | 100%
CNCCC(Oc1ccc(C(F)(F)F)cc1)c1ccccc1 (stereo not given) [Fluoxetine (hydrochloride)] | 100% | 100%
Cc1ccc(C(=O)Nc2ccc(CN3CCN(C)CC3)c(C(F)(F)F)c2)cc1C#Cc1cnc2cccnn12 [Ponatinib] | 100% | 95%
Cc1ccc(C(=O)N(CCCN)[C@@H](c2nc3cc(Cl)ccc3c(=O)n2Cc2ccccc2)C(C)C)cc1 [Ispinesib] | 100% | 100%
COc1ccc(C(=O)NC2(C(=O)O)Cc3ccccc3C2)cc1OCCc1cccc(C)c1 | 90.3% | 96%
C=C[C@@H]1C[C@]1(NC(=O)[C@@H]1C[C@@H]2CN1C(=O)[C@H](C(C)(C)C)NC(=O)O[C@@H]1C[C@H]1CCCCCc1nc3ccc(OC)cc3nc1O2)C(=O)NS(=O)(=O)C1CC1 [Grazoprevir] | 100% | 100%
O=C1Nc2ccc(Cl)cc2[C@@](C#CC2CC2)(C(F)(F)F)O1 [Efavirenz] | 96.6% | 98%
C[C@H](Nc1cc(-c2cnn(C)c2)cc(Nc2cnccn2)n1)c1ccc(F)cc1 [Ilginatinib (maleate)] | 100% | 95%
C=C1C[C@H]2[C@@H]3CCC4=CC(=O)CC[C@@H]4[C@H]3CC[C@]2(C)[C@@]1(OC(C)=O)C(C)=O [Nestoron] | 93.2% | 98%
